# Only some compounds are listed: those with a hit (about 1.9% of all), similar ones and a draw of the others.
# PKM2 activator: activators of human pyruvate kinase M2; purified PKM2, Kinase-Glo ATP luminescence, activation; response scale: 0% is enzyme alone, no compound; P14618; Potency, µM (top dose mostly 57.5 µM), for the others: at the top dose activation, hits mostly activators; 260,000 tested, 0.34% active; AID 1631; further: potency means the concentration at half of the fitted maximal effect; on the % scale 0 is the no-effect control and ±100 the full control effect; nearly all actives have a fitted effect of over 55% in size
#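 Purified hPK-M2 (>95%) run at intermediate activity with 0.1 mM ADP and 0.5 mM PEP in 50 mM imidazole pH 7.2, KCl, MgCl2; 1 h room temperature. ATP formed read by Kinase-Glo luminescence; normalized to uninhibited and no-enzyme controls.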
# Pin1 inhibitor: human Pin1 inhibition; Q13526; Pin1 FP peptide displacement, HiFluor488, 10 min; Potency, µM (doses to about 115 µM), without a hit: at the highest dose activity, negative = inhibition, hits mostly inhibitors; 390,000 tested, 0.009% active; AID 504891; active means well fitted inhibition curve with a large enough effect in the polarisation, with a control signal flat, not every such curve was filed as active; inconclusive means small, poorly fitted or top-dose-only effect, or effect the other way, or a change in a side signal; inactive means no such curve, though single readings can be large or run the other way; the % refers to the polarisation; further: potency means the concentration at half of the fitted maximal effect; on the % scale 0 is the no-effect control and ±100 the full control effect
# Target sequence (Q13526 whole entry, looked up): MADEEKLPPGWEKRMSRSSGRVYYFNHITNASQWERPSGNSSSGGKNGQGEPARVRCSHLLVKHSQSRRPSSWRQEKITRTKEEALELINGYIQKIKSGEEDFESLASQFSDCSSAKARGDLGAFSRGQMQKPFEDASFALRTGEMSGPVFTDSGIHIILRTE
# USP2a block: USP2a (human) protease inhibition. 330,000 tested, 0.01% active. USP2 core, Ub-CHOP2 coupled fluorogenic reporter, 485/531. Potency, µM (titrated, usually from 38.3 µM), inactives show at the highest dose activity change, negative = inhibition, hits mostly inhibitors;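 further: potency means the concentration at half of the fitted maximal effect; plate controls were DMSO wells for no effect and full inhibition by NEM control for full effect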
# Target sequence (O75604 whole entry, looked up): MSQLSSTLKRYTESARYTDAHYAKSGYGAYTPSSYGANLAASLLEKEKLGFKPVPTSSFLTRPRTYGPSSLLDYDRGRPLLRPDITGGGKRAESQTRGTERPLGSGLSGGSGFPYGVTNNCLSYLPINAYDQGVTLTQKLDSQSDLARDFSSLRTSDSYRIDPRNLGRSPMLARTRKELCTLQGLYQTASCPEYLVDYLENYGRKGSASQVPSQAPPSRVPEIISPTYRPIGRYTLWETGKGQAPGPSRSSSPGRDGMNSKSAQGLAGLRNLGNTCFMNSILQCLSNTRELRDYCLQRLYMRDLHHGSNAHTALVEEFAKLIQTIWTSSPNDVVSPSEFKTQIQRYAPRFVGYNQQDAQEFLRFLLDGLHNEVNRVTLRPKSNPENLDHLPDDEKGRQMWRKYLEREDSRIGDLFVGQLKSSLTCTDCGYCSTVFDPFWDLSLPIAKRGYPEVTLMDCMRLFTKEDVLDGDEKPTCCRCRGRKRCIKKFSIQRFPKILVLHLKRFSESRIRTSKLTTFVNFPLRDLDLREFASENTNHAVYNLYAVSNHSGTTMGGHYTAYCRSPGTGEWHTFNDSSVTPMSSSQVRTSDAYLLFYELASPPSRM
#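 Deubiquitinase activity read as fluorescence (485/531 nm) after Ub-CHOP2 cleavage activates the enterokinase reporter on its substrate; USP2 core 10nM, Ub-CHOP2 and substrate 25nM each, 30min compound preincubation then 60min RT; data normalized to NEM, curves fitted.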
# ClpP mod: qHTS Assay for Activators of ClpP | ATP-dependent Clp protease proteolytic subunit (Bacillus subtilis (strain 168)), P80244 | purified B. subtilis ClpP, FRET peptide cleavage, 20 min | Potency, µM (top dose mostly 57.5 µM), for inactives: at the highest dose activity change, negative = active | 340,000 tested, 1.9% active; active means well fitted falling curve with a large enough effect; inconclusive means small, poorly fitted or top-dose-only effect; inactive means no such curve, though single readings can be large or run the other way; further: potency means the concentration at half of the fitted maximal effect; the source files actives as falling curves though it sought activators and does not explain the sign; nearly all actives have a fitted effect of over 65% in size
#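 ClpP 10 microg/mL final, pH 8 Tris/KCl buffer with BSA, glycerol, Tween-20; compound pinned in; FRET-FV substrate; RT 20 min; Ex320/Em430; ΔFRET vs ADEP 5.8 microM, DMSO, no enzyme.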
# IL-2 act: activates IL-2 in a cell-based reporter assay; activation, % (series mostly up to about 46 µM); AID 652025; IL-2 activation reporter assay, cell-based qHTS; stimulated with anti-CD3/CD4/CD28 beads; in transgenic mouse T cells; 360,000 tested, 0.065% active; in the data active means activation above about 50%; inconclusive means mostly about 30% to 49%; further: 0% is about no effect
#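 Screening format: compound pinned onto unstimulated transgenic mouse T cells, 60 min incubation, then anti-CD3/anti-CD4/anti-CD28 bead stimulation for 18 hours at 37 degrees C, followed by EGFP and DsRed detection.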
# a7 integrin act: activates integrin-mediated alleviation for muscular dystrophy | alpha7betagal myoblasts, beta-gal FDG fluorescence, 48 h | Potency, µM (series often up to 38.3 µM), for inactives: top-dose activation, actives largely listed as activators | 350,000 tested, 0.064% active;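 further: potency means the concentration at half of the fitted maximal effect; 100% = response of the positive control SU9516; nearly all actives have a fitted effect of over 60% in size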
#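 alpha7betagal+/- myoblasts (passage 13, 250/well) treated 48 h at 37C with compounds at 1:260 dilution of DMSO stock. Lysed, then beta-galactosidase activity read as FDG fluorescence (ex 480/em 540) after 30 min, with pre-read for autofluorescence.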
# Starred values were filed as active, the others as inactive; ? = inconclusive; / = not tested or not shown; [ ] = another dose, or the depositor's remark. Unless noted, the call rests on the fitted dose curve; in most records, active means well fitted curve in the direction sought with a large enough effect; inconclusive means small, poorly fitted or top-dose-only effect, or another doubt; inactive means no such curve, though single readings can be large; an effect the other way counts as inactive or inconclusive.
SMILES,PKM2 activator,Pin1 inhibitor,USP2a block,ClpP mod,IL-2 act,a7 integrin act
Clc1ccc2nc[nH]c2c1,/,/,/,0%,/,/
Cc1ccc(S(=O)(=O)N2CCCN(c3nc(-c4cccs4)nc4ccccc34)CC2)cc1,/,?,/,-11%,/,/
O=C(CSc1nc2c([nH]c3ccccc32)c(=O)n1-c1ccc(Cl)cc1)NCC1CCCO1 (stereo unspecified),/,0%,/,?,/,/
COc1ccc(-c2cc(C(F)(F)F)nc(SCC(=O)Nc3cc(C)on3)n2)cc1,1%,-2%,6%,4µM*,-1,21%
COCCCn1c(=N)c(C(=O)NC2CCCC2)cc2c(=O)n3cccc(C)c3nc21,/,-5%,/,4%,/,/
COc1cc2nc(N3CCN(C)CC3)nc(NC3CCN(C)CC3)c2cc1OC,/,/,/,4%,/,/
COc1cccc(CNc2nc(Cl)nc3nc[nH]c23)c1,/,-1%,/,-2%,/,/
CCN(CC)c1ccc(/C=N/NC(=S)NCc2ccc(OC)cc2)cc1,0%,15%,1%,/,-2,14%
CC(C)NC(C(=O)Nc1cc(Cl)cc(Cl)c1)c1ccccc1 (stereo unspecified),3%,2%,0%,28µM*,0,-25%
COc1cc2c(cc1OC)-c1cc(N3CCCCCC3)nc(=O)n1CC2,7%,1%,0%,25µM*,-3,-18%
O=C1CCN(CCc2ccccc2)CCN1C(CSc1ccc(Br)cc1)Cc1ccccc1 (stereo unspecified),/,53%,/,/,/,/
O=C1C2C3C=CC(CO)(O3)C2C(=O)N1c1ccccc1-c1ccccc1 (stereo unspecified),32µM*,2%,-2%,0%,-2,-66%
COCn1c(-c2cccc(Br)c2)nc2ccccc21,-6%,-10%,0%,?,2,16%
O=C(CSc1nnc(-c2cccnc2)s1)Nc1ccccc1,14µM*,-11%,2%,-1%,3,-5%
Cc1ccc(-n2nc(C)c3c(C)cc(=O)[nH]c32)cc1,15%,3%,-6%,28µM*,-1,-2%[7.66 µM]
COc1ccc(-c2ccc(C(C)=O)cc2)cc1C1C2C=CCCC2(C)C(=O)N1Cc1ccccc1 (stereo unspecified),/,38%,/,/,/,/
O=C1C(=Cc2ccc(Br)o2)C(=O)c2ccccc21,-54%,3µM*,-25%,1%,1,-8%
CCN(CCCNC(=O)c1cc2c(=O)[nH]c3ccc(C)cc3c2s1)Cc1ccccc1,/,-3%,/,14µM*,/,/
CCC(=O)NC(c1ccccc1Cl)c1c(O)ccc2ccccc12 (stereo unspecified),-4%,-1%,-1%,-27%,0,-11%
CCN1CCN(CCCNC(=O)Cn2c(-c3cccs3)cc3cc(F)ccc32)CC1,/,6%,/,18µM*,/,/
O=S(=O)(c1cccc(C(F)(F)F)c1)N1CCN(c2nc(-c3cccs3)nc3cc(Cl)ccc23)CC1,/,-2%,/,/,/,/
NC(=O)c1cccnc1Oc1ccc(Cl)cc1Cl,-6%,5%,-2%,/,0,10µM*
COc1cccc2cc(-c3nc(-c4ccccc4)c(C)s3)c(=O)oc12,/,0%,/,-4%,/,/
CCc1cc2c(CN3CCN(CC)CC3)cc(=O)oc2cc1O,1%,-4%,2%,28µM*,0,-20%
Cc1cccc(C(=O)NCc2ccc(S(N)(=O)=O)cc2)c1[N+](=O)[O-],-15%,-3%,3%,28µM*,0,-15%
SMILES,PKM2 activator,Pin1 inhibitor,USP2a block,ClpP mod,IL-2 act,a7 integrin act
COCCNC(=O)[C@@H]1CSC2c3ccccc3C(=O)N21 (stereo partly specified),/,0%,0%,32µM*,-1,-14%
Cn1c2cc(B(O)O)sc2c2cnn(Cc3c(F)cccc3F)c(=O)c21,/,/,-8%,/,/,/
O=C(O)c1cccc(S(=O)(=O)N2CCN(S(=O)(=O)c3ccc4c(c3)OCCO4)CC2)c1,/,1%,/,/,/,/
CCN(CC)CCCC(C)n1c(-c2ccccc2)nc2c(NC3CCCCC3)nc(C)nc21 (stereo unspecified),-1%,/,/,/,/,/
O=C(CSc1nc2nc(-c3cccs3)cc(C(F)(F)F)c2c(=O)[nH]1)NCc1ccco1,-13%,-10%,-4%,8.9µM*,3,-6%
COc1ccc(C2c3c(n(CCc4ccccc4)cnc3=N)Oc3ccc4ccccc4c32)cc1OC (stereo unspecified),/,4%,/,/,/,/
COc1cc(OC)c(NC(=O)N2CCN3CCCCC3C2)cc1Cl (stereo unspecified),/,-9%,/,-1%,/,/
Cc1ccccc1-c1nnc(SCCOc2ccc3c(C)cc(=O)oc3c2)o1,-1%,9%,4%,25µM*,0,-12%
CCCCCc1ccc(-c2nnc(N)s2)cc1,1%,-8%,0%,/,0,-25%
Cc1ccc(/C=C2/NC(=O)N(Cc3ccccc3)C2=O)s1,20%,?,4%,-1%,159*,16%
CC[n+]1ccc(/C=C/c2c[nH]c3ccccc23)cc1,-19%,?,?,-1%,211*,-67%
COC(=O)[C@@H](NC(=O)N1CCc2nc(-c3ccccc3)c3c(c2C1)CO[C@@H](C)C3)C(C)C,0%[11.5 µM],/,/,/,/,/
CCOC(=O)c1sc(Nc2nc3ccc(OC)cc3s2)cc1C,0%,20%,-14%,/,-4,-8%
COc1cc2c(cc1NC(=S)Nc1cccc3ccccc13)oc1ccccc12,-11%,0%,0%,10µM*,0,-1%
O=C(CSc1ccc(F)cc1)N1CCC(c2nc3ccccc3s2)CC1,20µM*,6%,0%,3%,-3,1%
Cn1c(=O)c2c(-c3ccccc3)n(-c3ccccc3O)cc2n(C)c1=O,0%,2%,1%,28µM*,-1,-12%
COc1ccc(SCC(Cc2ccccc2)N2CCN(CC(C)C)CCC2=O)cc1 (stereo unspecified),/,5%,/,/,/,/
COC(=O)CSc1nnc(-c2ccc(NS(=O)(=O)c3ccccc3)cc2)o1,25µM*,-4%,3%,-1%,0,6%
O=C(c1ccc(S(=O)(=O)N2CCOCC2)cc1)N1CCc2ccccc2C1,6%,-9%,3%,-1%,-3,-18%
COc1ccc(C2Nc3ccccc3C(=O)N2Cc2ccccc2)cc1COc1ccc(Cl)cc1 (stereo unspecified),/,8%,/,/,/,/
CN(C)c1ccc(/C=C2\CCc3cc(N)ccc32)cc1,/,/,/,-23%,/,/
CC(=O)Nc1ccc2[nH]c(C)c(CC=C(Cl)Cl)c(=O)c2c1,14%,4%,-1%,32µM*,-2,13%

# Assay outcomes (PubChem BioAssay)
